Compounds with a hit are over-represented: about 2.9% of the library has one in this group of screens.
PAFAH2 inh – PAFAH2 (human) inhibition; Q99487; recombinant PAFAH2, FP-rhodamine activity probe, fluorescence polarization; inhibition, % at 3.39 µM; 340,000 compounds, 0.99% hits; AID 492956;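 active = inhibition above the mean over all tested compounds plus 3 SD, cut at about 30% in these data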;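 note: inhibitors block probe labeling of enzyme so polarization drops; 0% = enzyme with DMSO and 100% = wells lacking PAFAH2 protein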
pPAFAH inh – inhibitors of human plasma PAF acetylhydrolase (pPAFAH); recombinant pPAFAH, FP-rhodamine probe fluorescence polarization; inhibition, % at 3.39 µM; 330,000 compounds, 1.5% hits;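 active = inhibition above the mean inhibition across the screen plus 3 SD, cut at about 25% in these data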;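 note: inhibitors block binding of the rhodamine activity-based probe so polarization drops; 0% = enzyme with DMSO and 100% = wells lacking pPAFAH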
PME-1 inh – PME-1 (human) inhibition. Q9Y570. recombinant PME-1, FP-Rh probe fluorescence polarization. inhibition, % at 5.9 µM. 320,000 compounds, 0.53% hits. AID 2130;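 active = inhibition above the campaign mean of all compounds plus 3 SD, cut at about 26% in these data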;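 note: competitive labeling of PME-1 active site by serine hydrolase directed probe; 0% = PME-1 with DMSO and 100% = wells lacking PME-1 enzyme; inhibitors block probe labeling so polarization falls and inhibition rises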
Target sequence (Q9Y570 whole entry, looked up): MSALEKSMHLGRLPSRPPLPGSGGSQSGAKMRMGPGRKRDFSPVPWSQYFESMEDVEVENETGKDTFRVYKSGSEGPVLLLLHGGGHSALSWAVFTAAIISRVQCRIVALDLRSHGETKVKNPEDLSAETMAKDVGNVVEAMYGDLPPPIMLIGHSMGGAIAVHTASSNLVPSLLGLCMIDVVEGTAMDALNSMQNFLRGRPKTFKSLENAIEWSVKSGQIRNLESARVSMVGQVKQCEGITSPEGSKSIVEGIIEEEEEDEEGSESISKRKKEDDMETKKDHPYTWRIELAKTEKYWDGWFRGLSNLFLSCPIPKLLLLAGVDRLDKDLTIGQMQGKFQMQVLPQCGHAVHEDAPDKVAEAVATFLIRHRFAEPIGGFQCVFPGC
Fam108B counter – counter-screen for RBBP9 inhibitors: inhibitors of mouse Fam108B. inhibition, % at 9.51 µM. recombinant Fam108B, FP-Rh probe fluorescence polarization. 300,000 compounds, 0.33% hits. AID 1947;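 active = inhibition above the screen mean inhibition plus 3 SD, computed separately per campaign, cut at about 18% in these data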;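 note: inhibitors lower polarization as less probe binds the enzyme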
PAFAH1B3 FP inh – inhibitors of human PAFAH1B3; Q15102; recombinant PAFAH1B3, FP-rhodamine probe, fluorescence polarization; inhibition, % at 3.39 µM; 340,000 compounds, 0.28% hits;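 active = inhibition above the screen-wide average of all tested compounds plus 3 SD, cut at about 25% in these data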;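 note: 0% = enzyme with DMSO only and 100% = wells lacking PAFAH1B3 protein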
PAFAH1B2 FP inh – blocks human PAF acetylhydrolase 1b catalytic subunit 2; inhibition, % at 3.39 µM; AID 492953; 340,000 compounds, 1.2% hits; recombinant PAFAH1B2, FP-rhodamine activity probe, fluorescence polarization; P68402;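 active = inhibition above the mean of all tested compounds plus 3 SD, cut at about 24% in these data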;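 note: 0% = enzyme with DMSO and 100% = wells lacking PAFAH1B2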
Fam108b inh conf – Fam108b (mouse) hydrolase inhibition, confirmation assay; shares compounds with Fam108B counter; recombinant Fam108b, FP-Rh probe fluorescence polarization; inhibition, % at 9.51 µM; 930 compounds, 44% hits; AID 1978;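 active = inhibition above a limit from the primary screen, the mean over all compounds plus 3 SD, cut at about 19% in these data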;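 note: 0% = median of active Fam108b wells and 100% = catalytically dead S170A mutant; inhibitors free the probe so polarization falls as inhibition rises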
Fam108b ABPP HTS – mouse ABHD17B inhibition. shares compounds with Fam108B counter. recombinant Fam108b, gel-based ABPP, fluorophosphonate probe. inhibition, % at 20 µM. 260 compounds, 44% hits; in the data active = inhibition above about 40%
Starred values were filed as active, the others as inactive.

Screening Oc1cccc(NC(=S)N=Nc2c(O)[nH]c3ccc(Br)cc23)c1 returned PAFAH2 inh 7, pPAFAH inh 28*, PME-1 inh 33*, Fam108B counter 24*, PAFAH1B3 FP inh 16, PAFAH1B2 FP inh 10 and Fam108b inh conf 8.
CSc1nnc(CCCCCCCCc2nnc(SC)o2)o1 was read as PAFAH2 inh 2, pPAFAH inh -2, PME-1 inh 1, Fam108B counter -4, PAFAH1B3 FP inh 6 and PAFAH1B2 FP inh 6.
`C/C(=N\Nc1ccc(S(=O)(=O)Nc2ccc(Cl)cc2)cc1[N+](=O)[O-])c1ccc(N2CCOCC2)cc1` gave PAFAH2 inh 0, pPAFAH inh 6, PME-1 inh 2, Fam108B counter 35*, PAFAH1B3 FP inh 7, PAFAH1B2 FP inh -2 and Fam108b inh conf 5.
CCN(CC)c1ccc(/C=N/NC(=O)c2c[nH]c3ccccc23)cc1 was read as PAFAH2 inh -3, pPAFAH inh 7, PME-1 inh 20, Fam108B counter 23*, PAFAH1B3 FP inh 24, PAFAH1B2 FP inh 12 and Fam108b inh conf -3.
Screening CSC[C@@H]1NC(=S)N(c2ccc(C)cc2)C1=O returned PAFAH2 inh 15, pPAFAH inh 14, PME-1 inh 60*, Fam108B counter 31*, PAFAH1B3 FP inh 49*, PAFAH1B2 FP inh 27*, Fam108b inh conf 50* and Fam108b ABPP HTS 40*.
O=C(COC(=O)c1c(Cl)cccc1Cl)NC1CCCCC1 was read as PAFAH2 inh 8, pPAFAH inh 6, PME-1 inh -3, Fam108B counter 3, PAFAH1B3 FP inh 9 and PAFAH1B2 FP inh 4.
CSc1cc(-c2ccncc2)nc(-c2ccc(Cl)cc2)c1 was read as PAFAH2 inh -1, pPAFAH inh 4, PME-1 inh -3, Fam108B counter -5, PAFAH1B3 FP inh 2 and PAFAH1B2 FP inh 4.
Screening Cc1ccc(NC(=O)COC(=O)c2cccc(OC(F)F)c2)cc1S(=O)(=O)N1CCCCC1 returned PAFAH2 inh 11, pPAFAH inh -1, PME-1 inh -77, PAFAH1B3 FP inh -11 and PAFAH1B2 FP inh -8.
Cc1ccc(NC(=O)COC(=O)Cc2csc(-c3ccc(Cl)cc3)n2)cc1C was read as PAFAH2 inh 7, pPAFAH inh 11, PME-1 inh -9, Fam108B counter 0, PAFAH1B3 FP inh -2 and PAFAH1B2 FP inh 8.
COc1cc(/C=N/NC(=O)c2ccc(CSc3nc4ccccc4[nH]3)cc2)ccc1O was read as pPAFAH inh 1, PME-1 inh -32, Fam108B counter 24* and Fam108b inh conf 2.
Screening Fc1ccc(/C=C\c2nccc3c2[nH]c2ccccc23)cc1 returned PAFAH2 inh -2, pPAFAH inh -6, PME-1 inh -33, Fam108B counter 19*, PAFAH1B3 FP inh -1, PAFAH1B2 FP inh -4 and Fam108b inh conf 1.
For O=C(O)C1=C[C@H](c2csc3ccccc23)C[C@H](OCc2ccc(CO)cc2)O1 the results were PAFAH2 inh 6, pPAFAH inh 6, PME-1 inh -3, Fam108B counter 32*, PAFAH1B3 FP inh -1, PAFAH1B2 FP inh -4 and Fam108b inh conf -5.
`c1coc(-c2nnc(-c3ccco3)nn2)c1` gave PAFAH2 inh 32*, pPAFAH inh 32*, PME-1 inh -2, Fam108B counter 22*, PAFAH1B3 FP inh 19, PAFAH1B2 FP inh 18 and Fam108b inh conf 16.
COc1ccccc1Oc1ccc(N2CC(C(=O)OCC(=O)c3ccccc3)CC2=O)cc1 (stereo unspecified) was read as PAFAH2 inh 7, pPAFAH inh 7, PME-1 inh -3, Fam108B counter 3, PAFAH1B3 FP inh 2 and PAFAH1B2 FP inh 2.
Screening CCOc1cccc(/C=N/NC(=S)Nc2cc(S(=O)(=O)N3CCOCC3)ccc2N2CCOCC2)c1O returned PAFAH2 inh 18, pPAFAH inh 9, PME-1 inh 32*, Fam108B counter 18*, PAFAH1B3 FP inh 10, PAFAH1B2 FP inh 3 and Fam108b inh conf 13.
